PubChem BioAssay

Molecular target: Calmodulin-1 (Homo sapiens) (UniProt P0DP23)
Experiment: small molecules binding Ca-loaded calmodulin-1 – biochemical, small-molecule microarray, Cy5-labelled CALM1, plus calcium, artefact control for SMM control-protein annotation, profiling panel (AID 1112);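 note: score merges spot fluorescence with signal to noise from triplicate slides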
Conditions: Cy5-CALM1 binding fluorescence, higher = more signal

Compound | composite z-score
COC(=O)[C@@]1(Cc2ccccc2)[C@H]2c3cc(C(=O)N(C)C)n(Cc4ccccn4)c3C[C@H]2CN1C(=O)c1ccccc1 | 1.35
Cc1ccccc1C(O)C1C=CC2C(=O)N(Cc3ccccc3)C(=O)C2N1n1cnnc1 (stereo not drawn) | -0.535
CCOc1cc(C(O)C2C=CC3C(=O)NC(=O)C3N2Nc2ccccn2)ccc1O (stereo not drawn) | -0.108
CCOC(=O)C[C@H]1[C@H](OC(=O)c2ccccc2-c2ccccc2)[C@@H](NC(=O)c2ccccc2)c2cc(OCCCO)ccc2N1C(=O)Cc1ccc(OC)cc1 | -0.641
COC(=O)C(CC#Cc1ccc2c(c1)[C@]1(C(=O)N2)[C@H](c2ccccc2OCCO)N2[C@H](c3ccccc3)[C@H](c3ccccc3)OC(=O)[C@H]2[C@@H]1C(=O)Nc1nc2ccccc2s1)C(=O)OC | -0.196
C=CCC(OC(C)=O)[C@@H]1[C@@H](N(Cc2cccc3ccccc23)C(=O)c2ccc(C)cc2)c2cc(OCCCO)ccc2N1C(=O)c1ccc2ccccc2c1 (stereo partly drawn) | -0.0542
O=C1NC(=O)C2C1C=CC(C(O)c1ccc3c(c1)OCO3)N2Nc1ccc(Cl)cc1Cl (stereo not drawn) | 0.527
CCC[C@@H]1C[C@@]1(CCC)[C@@H](NC(=O)c1ccco1)c1ccc(Cl)cc1 | 0.0344
CC(C)NC(=O)[C@@]1(Cc2ccccc2I)c2ccccc2C(=O)N(Cc2ccccc2C(F)(F)F)[C@H]1c1ccc(CO)cc1 | 0.377
CCOC(=O)C[C@H]1[C@H](OC(=O)c2ccc(C(=O)c3ccccc3)cc2)[C@@H](NC(=O)C2CCCCC2)c2cc(OCCCO)ccc2N1C(=O)Cc1ccc(OC)cc1 | 0.304
COc1ccc([Si](C)(C)[C@@H]2[C@@H](CC(=O)N3Cc4ccccc4C[C@H]3CO)O[C@]3(C(=O)N(Cc4cccc(N5CCCCC5=O)c4)c4ccccc43)[C@H]2C)cc1 | -0.219
COCC(=C=CC[C@@H](O)c1ccccc1OCCO)C[C@@H](O)c1ccccn1 | -0.514
COCCCNC(=O)[C@]1(CCS(=O)(=O)c2ccccc2)N=C(c2ccc(OCCCO)cc2)O[C@@H]1c1ccccc1 | 0.214
COc1cccc(C[C@H]2C[C@@H](CO[Si](C(C)C)(C(C)C)C(C)C)N3C(=O)[C@]4(C(C)=O)O[C@]23[C@H]2C(=O)N(C)C(=O)[C@H]24)c1 | -0.23
CCCCC(=C=CC[C@H](O)c1cccc(OCCO)c1)C[C@H](O)COCc1ccccc1 | -0.897
CC(C)CNC(=O)[C@@]1(C)c2ccccc2C(=O)N(Cc2ccccc2)[C@H]1c1ccc(CO)cc1 | 0.431
O=C1N(Cc2ccccc2)c2ccccc2[C@H]2OC(c3ccc(OCCCO)cc3)=N[C@@]12CCS(=O)(=O)c1ccccc1 | -0.465
COc1ccc([Si](C)(C)[C@H]2[C@H](CCn3cc(CCO)nn3)O[C@@]3(C(=O)N(Cc4cccc(N5C(=O)c6cccc7cccc5c67)c4)c4ccccc43)[C@@H]2C)cc1 | 0.241
COCCOC(=O)N1C(=O)[C@@]2(c3cc(C#CCC(C(=O)OC)C(=O)OC)ccc31)[C@H](c1ccc(OCCO)cc1)N1[C@H](c3ccccc3)[C@H](c3ccccc3)OC(=O)[C@H]1[C@@H]2C(N)=O | 0.193
[N-]=[N+]=NCc1ccccc1C[C@]1(C(=O)NCCN2CCOCC2)COC(c2ccc(OCCCO)cc2)=N1 | -0.096
O=C(NCc1ccccc1)[C@]1(Cc2ccccc2)N=C(c2ccc(OCCCO)cc2)O[C@@H]1c1ccccc1 | 1.1
CN(C)C(=O)[C@]1(Cc2ccccc2N=[N+]=[N-])N=C(c2ccc(OCCCO)cc2)O[C@@H]1c1ccccc1CN=[N+]=[N-] | 0.271
C=C[C@@H](O)[C@H]1CC(c2ccccc2)=NO1 | -0.711
C=CC[C@]1(C(=O)N(C)C)N=C(c2ccc(OCCCO)cc2)O[C@H]1c1ccccc1 | 0.19
O=C(Nc1cc(Br)ccc1C(=O)NCc1cccc(O)c1)c1ccccc1 | 0.22
CC(C)N1C(=O)c2ccccc2[C@](C)(C(=O)O)[C@@H]1c1ccc(CO)cc1 | 0.531
COCC(=C=CC[C@@H](O)c1ccccc1OCCO)C[C@@H](O)COCc1ccccc1 | 0.0936
C=C(C)[C@@H]1CC=C(C(O)C2C=CC3C(=O)N(C4CCCCC4)C(=O)C3N2Nc2ccc(OC)cc2)CC1 (stereo partly drawn) | 0.417

Test system: not listed separately
Experiment: probe aWnt5a binding to arrayed compounds – biochemical, biotinylated probe, 635/667 nm fluorescence, primary screen (AID 1113);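 note: score merges 667 nm fluorescence intensity with signal-to-noise per printed feature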
Conditions: small-molecule microarray, higher = more signal

Compound | composite z-score
O=C1O[C@H](c2ccccc2)[C@H](c2ccccc2)N2[C@H]1[C@@H](C(=O)NC[C@H](O)c1ccccc1)[C@]1(C(=O)Nc3ccccc31)[C@H]2c1ccccc1OCCO | -0.027
[N-]=[N+]=NCc1ccccc1[C@H]1OC(c2ccc(OCCCO)cc2)=N[C@@]1(Cc1ccccc1N=[N+]=[N-])C(=O)N1CCCCC1 | 0.132
O=[N+]([O-])c1ccc(C[n+]2ccc(-c3ccc(CO)cc3)cc2)o1 | -0.001
O=C1OCC=C[C@H]2OC34C=CCN(CCN5CCOCC5)C(=O)[C@H]3N(CCCCCO)C(=O)[C@@H]4[C@@H]12 (stereo partly drawn) | -0.178
Cc1ccccc1C(O)C1C=CC2C(=O)N(C)C(=O)C2N1Nc1ccc([N+](=O)[O-])cc1[N+](=O)[O-] (stereo not drawn) | 0.14
O=C1NC(=O)C2C1C=CC(C(O)CCc1ccccc1)N2Nc1ccccn1 (stereo not drawn) | -0.0445
O=C(O)[C@@]1(Cc2ccccc2)COC(c2ccc(OCCCO)cc2)=N1 | -0.217
COC(=O)[C@@]1(Cc2ccccc2)[C@H]2c3cc(C(=O)N(C)C)n(Cc4ccccn4)c3C[C@H]2CN1C(=O)c1ccccc1 | 0.241
Cc1ccccc1C(O)C1C=CC2C(=O)N(Cc3ccccc3)C(=O)C2N1n1cnnc1 (stereo not drawn) | 0.0388
CCOc1cc(C(O)C2C=CC3C(=O)NC(=O)C3N2Nc2ccccn2)ccc1O (stereo not drawn) | -0.198
CCOC(=O)C[C@H]1[C@H](OC(=O)c2ccccc2-c2ccccc2)[C@@H](NC(=O)c2ccccc2)c2cc(OCCCO)ccc2N1C(=O)Cc1ccc(OC)cc1 | -0.107
COC(=O)C(CC#Cc1ccc2c(c1)[C@]1(C(=O)N2)[C@H](c2ccccc2OCCO)N2[C@H](c3ccccc3)[C@H](c3ccccc3)OC(=O)[C@H]2[C@@H]1C(=O)Nc1nc2ccccc2s1)C(=O)OC | -0.0239
C=CCC(OC(C)=O)[C@@H]1[C@@H](N(Cc2cccc3ccccc23)C(=O)c2ccc(C)cc2)c2cc(OCCCO)ccc2N1C(=O)c1ccc2ccccc2c1 (stereo partly drawn) | 0.0229
O=C1NC(=O)C2C1C=CC(C(O)c1ccc3c(c1)OCO3)N2Nc1ccc(Cl)cc1Cl (stereo not drawn) | -0.0846
CCC[C@@H]1C[C@@]1(CCC)[C@@H](NC(=O)c1ccco1)c1ccc(Cl)cc1 | -0.252
CC(C)NC(=O)[C@@]1(Cc2ccccc2I)c2ccccc2C(=O)N(Cc2ccccc2C(F)(F)F)[C@H]1c1ccc(CO)cc1 | -0.096
CCOC(=O)C[C@H]1[C@H](OC(=O)c2ccc(C(=O)c3ccccc3)cc2)[C@@H](NC(=O)C2CCCCC2)c2cc(OCCCO)ccc2N1C(=O)Cc1ccc(OC)cc1 | -0.0907
COc1ccc([Si](C)(C)[C@@H]2[C@@H](CC(=O)N3Cc4ccccc4C[C@H]3CO)O[C@]3(C(=O)N(Cc4cccc(N5CCCCC5=O)c4)c4ccccc43)[C@H]2C)cc1 | -0.0585

Compound | composite z-score
COCC(=C=CC[C@@H](O)c1ccccc1OCCO)C[C@@H](O)c1ccccn1 | -0.124
COCCCNC(=O)[C@]1(CCS(=O)(=O)c2ccccc2)N=C(c2ccc(OCCCO)cc2)O[C@@H]1c1ccccc1 | 0.0179
COc1cccc(C[C@H]2C[C@@H](CO[Si](C(C)C)(C(C)C)C(C)C)N3C(=O)[C@]4(C(C)=O)O[C@]23[C@H]2C(=O)N(C)C(=O)[C@H]24)c1 | -0.0721
CCCCC(=C=CC[C@H](O)c1cccc(OCCO)c1)C[C@H](O)COCc1ccccc1 | -0.148
CC(C)CNC(=O)[C@@]1(C)c2ccccc2C(=O)N(Cc2ccccc2)[C@H]1c1ccc(CO)cc1 | -0.192
O=C1N(Cc2ccccc2)c2ccccc2[C@H]2OC(c3ccc(OCCCO)cc3)=N[C@@]12CCS(=O)(=O)c1ccccc1 | 0.0317
COc1ccc([Si](C)(C)[C@H]2[C@H](CCn3cc(CCO)nn3)O[C@@]3(C(=O)N(Cc4cccc(N5C(=O)c6cccc7cccc5c67)c4)c4ccccc43)[C@@H]2C)cc1 | -0.136
COCCOC(=O)N1C(=O)[C@@]2(c3cc(C#CCC(C(=O)OC)C(=O)OC)ccc31)[C@H](c1ccc(OCCO)cc1)N1[C@H](c3ccccc3)[C@H](c3ccccc3)OC(=O)[C@H]1[C@@H]2C(N)=O | -0.0718
[N-]=[N+]=NCc1ccccc1C[C@]1(C(=O)NCCN2CCOCC2)COC(c2ccc(OCCCO)cc2)=N1 | 0.0479
O=C(NCc1ccccc1)[C@]1(Cc2ccccc2)N=C(c2ccc(OCCCO)cc2)O[C@@H]1c1ccccc1 | -0.13
CN(C)C(=O)[C@]1(Cc2ccccc2N=[N+]=[N-])N=C(c2ccc(OCCCO)cc2)O[C@@H]1c1ccccc1CN=[N+]=[N-] | 0.0559
C=C[C@@H](O)[C@H]1CC(c2ccccc2)=NO1 | -0.208
C=CC[C@]1(C(=O)N(C)C)N=C(c2ccc(OCCCO)cc2)O[C@H]1c1ccccc1 | 0.224
O=C(Nc1cc(Br)ccc1C(=O)NCc1cccc(O)c1)c1ccccc1 | 0.0297
CC(C)N1C(=O)c2ccccc2[C@](C)(C(=O)O)[C@@H]1c1ccc(CO)cc1 | -0.143
COCC(=C=CC[C@@H](O)c1ccccc1OCCO)C[C@@H](O)COCc1ccccc1 | 0.0158
C=C(C)[C@@H]1CC=C(C(O)C2C=CC3C(=O)N(C4CCCCC4)C(=O)C3N2Nc2ccc(OC)cc2)CC1 (stereo partly drawn) | -0.0738
